This is an account of results in PubChem BioAssay (NCATS).

The structures appear in SMILES notation.

One test is described as follows: qHTS profiling of the MIPE4 collection as inhibitors of Plasmodium falciparum (DD2) proliferation (Rep 2) (AID 743346). As to conditions: P. falciparum Dd2 in erythrocytes, SYBR Green DNA, 72 h; at 9.64 µM (top of the series). The source says: Plasmodium falciparum is a virulent malarial parasite that kills 1-2 million people worldwide each year. Transmitted by mosquitoes, the sporozoite form of the parasite enters the blood stream to infect hepatocytes, where they become merozoites that infect red blood cells (erythrocytes). Within erythrocytes, merozoites begin a […] cycle of growth and division, after which the parasite is released to infect new red blood cells. Gametocytes, which form within erythrocytes as well, circulate in the bloodstream and are ingested by the mosquito, thereby completing the life cycle. To profile malarial isolates for differential chemical responses and to identify inhibitors of malarial growth, an assay that measures P. falciparum growth and replication within erythrocytes was employed. This assay uses a DNA binding fluorescent dye (SYBR Green) to detect parasite DNA following cell lysis. Because mature erythrocytes lack DNA, only Plasmodium-derived DNA is detected.
The SYBR Green viability assay was adapted from a method described previously (Plouffe et al., 2008). For screening 3 ul culture medium was dispensed into 1536 well black clear bottom plates (Aurora Biotechnologies) using a Multidrop Combi (Thermo Fisher Scientific Inc.), 23 nL compounds in DMSO were added by a pin tool (Kalypsys), and 5 ul of erythrocytes infected with P. falciparum (0.3% parasitemia, 2.5% hematocrit final concentration) were added. The plates were incubated at 37 C in a humidified incubator in 5% CO2 for 72 h, and 2 ul lysis buffer (20 mM Tris HCl, 10 mM EDTA, 0.16% saponin, 1.6% triton X, 10X SYBR Green I supplied as 10,000X […] by Invitrogen) was added to each well. The plates were mixed for 25 sec with gentle shaking and incubated overnight at room temperature in the dark. The following morning, fluorescence intensity at 485(14) nm excitation and 535(25) nm emission wavelengths was measured on an EnVision (Perkin Elmer) plate reader. Plate reads were normalized relative to the control inhibitor (0.29 uM artemisinin) and vehicle (DMSO) wells present on each plate and then corrected by an algorithm using vehicle-only control plates at the beginning and end of the compound plate stack.
For the compound `C[C@H]1C[C@@H]2[C@@H]([C@@H](O)C[C@@]3(C)[C@H]2CC[C@]3(O)C(=O)CO)[C@@]2(C)C=CC(=O)C=C12`, the parasite growth, % of control (lower = inhibition) worked out at 62.6%.

The test is the same for the next values; noted with them: P. falciparum Dd2 in erythrocytes, SYBR Green DNA, 72 h; at 28.5 µM.
For `C[C@H]1C[C@@H]2[C@@H]([C@@H](O)C[C@@]3(C)[C@H]2CC[C@]3(O)C(=O)CO)[C@@]2(C)C=CC(=O)C=C12`, the parasite growth, % of control (lower = inhibition) amounted to 62.7%.

Staying with this test, now noted: P. falciparum Dd2 in erythrocytes, SYBR Green DNA, 72 h; at 28.5 µM unless noted.
On to `CCc1c2c(nc3ccc(O)cc13)-c1cc3c(c(=O)n1C2)COC(=O)[C@]3(O)CC`, for which the parasite growth, % of control (lower = inhibition) was found to be 19.1%. For the compound `Cn1c(CNc2ccc(C(=N)N)cc2)nc2cc(C(=O)N(CCC(=O)O)c3ccccn3)ccc21`, the parasite growth, % of control (lower = inhibition) worked out at 86.3% [at 9.64 µM]. As to `Nc1ccccc1NC(=O)c1ccc(CNC(=O)OCc2cccnc2)cc1`, the parasite growth, % of control (lower = inhibition) worked out at 25.4%. Still for that read-out and setting: next, `O=C(O)CCCc1c[nH]c2ccccc12`: 142%; `C=CC(=O)Nc1cccc(Oc2nc(Nc3ccc(N4CCN(C)CC4)cc3OC)ncc2Cl)c1`: 26.7%; `Clc1ccc2ncc(-c3cccc(NC4CNC4)n3)n2c1`: 24.4%.

With `COc1cc(C(=O)N2CCC(N3CCN(C)CC3)CC2)ccc1Nc1ncc2c(n1)N(C)c1ccccc1C(=O)N2C`, the parasite growth, % of control (lower = inhibition) stood at 19.7%. For `Nc1ccn([C@@H]2CS[C@H](CO)O2)c(=O)n1`, the parasite growth, % of control (lower = inhibition) amounted to 146% [at 57.5 µM]. The same measure, in the same setting: next, `C1=CCOCc2cc(ccc2OCCN2CCCC2)Nc2nccc(n2)-c2cccc(c2)OCC1`: 15.5%; `Cc1cccc(C=NNc2cc(N3CCOCC3)nc(OCCc3ccccn3)n2)c1`: 11.8%; `Cc1ccc(S(=O)(=O)Nc2cc(Cl)ccc2C(=O)Nc2nc(-c3ccccc3)cs2)cc1`: 21.2%.

Consider `CC(C)[C@H](C(=O)Nc1ccc(C(=O)NO)cc1)c1ccccc1`, for which the parasite growth, % of control (lower = inhibition) stood at 12.7%. Consider `O=C(c1cncc(Br)c1)N1CCC(N2CCCC2)CC1`, for which the parasite growth, % of control (lower = inhibition) is 80.8%. `CC1COC2(CCN(c3nc(=O)c4cc(C(F)(F)F)cc([N+](=O)[O-])c4s3)CC2)O1` (stereo not given): the parasite growth, % of control (lower = inhibition) stood at 33.5%. Still for that read-out and setting: for `O=C(NCCS(=O)(=O)c1ccc(C(F)(F)F)cn1)c1ccc(Cl)cc1` the value was 82.3%. The same measure, in the same setting: next, `Cc1nc(Nc2n[nH]c3c2CN(C(=O)N[C@H](CN(C)C)c2ccccc2)C3(C)C)c2sccc2n1`: 9.85%; `Cc1ccc(C(=O)Nc2ccc(CN3CCN(C)CC3)c(C(F)(F)F)c2)cc1C#Cc1cnc2cccnn12`: 13%; `C=CC(=O)Nc1cc2c(Nc3ccc(F)c(Cl)c3)ncnc2cc1OCCCN1CCOCC1`: 29.7%. Same read-out and setting: next, `O=C(Nc1cc(C(F)(F)F)cc(C(F)(F)F)c1)c1cc(Cl)ccc1O`: 14.1%; `CCN1CCN(CC(=O)Nc2ccc(-c3cccc4c(=O)cc(N5CCOCC5)oc34)c3sc4ccccc4c23)CC1`: 16.5%; `CC(=O)c1c(C)c2cnc(Nc3ccc(N4CCNCC4)cn3)nc2n(C2CCCC2)c1=O`: 9.82%. `Cc1c(CN2CCN(S(C)(=O)=O)CC2)sc2c(N3CCOCC3)nc(-c3cnc(N)nc3)nc12`: the parasite growth, % of control (lower = inhibition) is 18.4%. As for `CN(C)c1nc(Cc2ccc(NC(=O)c3ccc4ccccc4c3)cc2)nc(Cl)c1CC(=O)O`, the parasite growth, % of control (lower = inhibition) was 42.6%. On the same count and under the same terms, for `CC(NCc1ccc2c(c1)nc(NC(=O)c1ccc(-c3cn[nH]c3)s1)n2CC(C)(C)O)C(C)(C)C` (stereo not given) the value was 9.25%. Still for that read-out and setting: for `CC(=O)SC[C@@H](C)C(=O)N1CCC[C@H]1C(=O)N[C@@H](Cc1ccccc1)C(=O)O` the value was 69.5%. With `COC(=O)Nc1ccc(-c2nc(N3CCOCC3)c3cnn(C4CCN(Cc5cccnc5)CC4)c3n2)cc1`, the parasite growth, % of control (lower = inhibition) is 9.27%. Same read-out and setting: next, `CNC(=O)c1ccc(-c2cnc3ncc(Cc4ccc5ncccc5c4)n3n2)cc1F`: 37.1%; `CC1(C)CCC(c2ccc(Cl)cc2)=C(CN2CCN(c3ccc(C(=O)NS(=O)(=O)c4ccc(N[C@H](CCN5CCOCC5)CSc5ccccc5)c(S(=O)(=O)C(F)(F)F)c4)cc3)CC2)C1`: 16.8%.

For the compound `CC1(C)OC2=C(C(=O)c3ccccc3C2=O)[C@H](NCc2ccccc2)[C@H]1O`, the parasite growth, % of control (lower = inhibition) stood at 6.48%. In the case of `CC(C)(C)c1cc(C(C)(C)C)c(NC(=O)c2c[nH]c3ccccc3c2=O)cc1O`, the parasite growth, % of control (lower = inhibition) is 88.9%. Same read-out and setting: for `COC(=O)[C@]12CCC(C)(C)C[C@@H]1[C@@H]1C(=O)C=C3[C@@]4(C)C=C(C#N)C(=O)C(C)(C)[C@@H]4CC[C@@]3(C)[C@]1(C)CC2` the value was 25.5%. As to `COc1cc2c(Oc3ccc(-c4cnc(Nc5ccc(F)cc5)n(C)c4=O)cc3F)ccnc2cc1OCCCN1CCOCC1`, the parasite growth, % of control (lower = inhibition) came to 17%.

As to `CC(C)c1ccccc1Cc1cc(C(=O)Nc2ccc(S(=O)(=O)c3ccccc3C(C)(C)C)cc2)c(O)c(O)c1O`, the parasite growth, % of control (lower = inhibition) is 11.2%. On the same count and under the same terms, next, `COc1ccc(C=Cc2cc(OC)c(OC)c(OC)c2)cc1O`: 44%; `CN1CCC(CNc2ccc3ncc(-c4cccc(OC(F)(F)F)c4)n3n2)CC1`: 10.4%. On the same count and under the same terms, for `O=c1[nH]nc(Sc2ncc([N+](=O)[O-])s2)n1-c1ccc2c(c1)OCCO2` the value was 60.1%; for `CCCCOc1c(C(=O)c2c(F)cc(C)cc2F)cnc2n[nH]cc12`, 43.3%. Same read-out and setting: for `CNC(=O)c1ccc(N2C(=S)N(c3cnc(C#N)c(C(F)(F)F)c3)C(=O)C23CCC3)cc1F` the value was 39%.
